Results: PubChem BioAssay AID504465 (National Center for Advancing Translational Sciences (NCATS), 2011)
Hit rate of the full screen: of about 2,100 compounds, about 210 (10%) were called active. About 53% were inconclusive and are not listed. Calls come from the whole dose curve; as a rule, active = well fitted inhibition curve with a large enough effect; inconclusive = small, poorly fitted or top-dose-only effect, or effect the other way; inactive = no such curve, though single readings can be large or run the other way. This is one part of the list. A call without a number means that no potency is given here.

assay: IN Cell qHTS Assay for Inhibitors of the mTORC1 Signaling Pathway in MEF (Tsc2-/-, p53-/-) Cells: Sytravon; conditions: phospho-rpS6 immunofluorescence, 24 h; series mostly up to 38.3 µM; note: nearly all actives have a fitted effect of over 60% in size
In short: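 Immunofluorescence of rpS6 phosphorylation (Ser235/236) in mouse embryonic fibroblasts lacking Tsc2 and p53, after 24 h compound exposure; Hoechst-normalized signal imaged, each well scored as % active cells relative to rapamycin (7.5 nM) and DMSO controls.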
Potency is the fitted concentration of half-maximal effect.

Row | Structure (SMILES) | Potency
1 | COc1ccc(C(=O)NC(c2ccccc2Cl)c2cc(Cl)c3cccnc3c2O)cc1 (configuration not stated) | inactive
2 | Cn1cc(-c2cc3n(n2)CCC(=O)N3CC(=O)NCc2ccc(Cl)cc2)c2ccccc21 | inactive
3 | CCCc1cc(N2CCN(c3ccccc3)CC2)n2cnnc2n1 | inactive
4 | CCSc1ncc(Cl)c(C(=O)Nc2ccc(S(=O)(=O)N3CCCCC3CC)cc2)n1 (configuration not stated) | inactive
5 | CCOc1ccc(-c2nonc2NC(=O)c2oc3ccc(CC)cc3c2C)cc1 | inactive
6 | O=C(NCCCc1nc2ccccc2n1Cc1ccccc1F)c1ccco1 | inactive
7 | CCCCN(C)CC(O)Cn1cc(/C=C/C(=O)c2ccc(Br)cc2)c2ccccc21 (configuration not stated) | inactive
8 | O=c1oc2ccccc2cc1-c1cn2cc(Cc3ccccc3F)sc2n1 | inactive
9 | CCOc1cccc(NC(=O)CSc2ncc(-c3ccc(Cl)cc3)[nH]2)c1 | inactive
10 | COc1ccc(CNC(=O)c2c(Nc3ccccc3C)sc(C(=O)c3ccccc3)c2N)cc1 | inactive
11 | COc1ccc(OC)c2sc(N(CCCN(C)C)C(=O)c3ccco3)nc12 | 14.7 µM (active)
12 | CCc1ccc(NS(=O)(=O)c2ccc3[nH]c4c(c3c2)CCCCCC4)cc1 | inactive
13 | Fc1ccc(C(NCCc2ccccc2)c2nnc(-c3ccccc3Cl)o2)cc1 (configuration not stated) | inactive
14 | CCC1=Nc2cc(C(=O)NC3CCC(C)CC3)ccc2Sc2ccc(C)cc21 (configuration not stated) | inactive
15 | CC1CCN(S(=O)(=O)c2ccc3nc(Nc4cccc(C(F)(F)F)c4)ccc3c2)CC1 | inactive
16 | CN(CCCNC(=O)c1cc2c(Cl)nc3ccccc3c2s1)Cc1ccccc1 | 18.5 µM (active)
17 | COc1ccc(NC(=O)c2c(C)oc3ccc(O)c(CN4CCN(Cc5ccccc5)CC4)c23)cc1Cl | inactive
18 | CCn1c(=N)n(CCOc2ccc(Br)cc2)c2ccccc21 | 6.56 µM (active)
19 | Cc1nc(-c2ccc(F)cc2)sc1CCNC(=O)C(=O)Nc1ccc2c(c1)OCCO2 | inactive
20 | COc1ccccc1CNC(=O)c1ccc2c(c1)CCN2S(=O)(=O)c1ccccc1 | inactive
21 | CC1=Nc2cc(C(=O)NC(C)C)ccc2Sc2ccc(C)cc21 | inactive
22 | Cc1ccccc1S(=O)(=O)Cc1ccc(C(=O)N2CCN(c3cccc(Cl)c3)CC2)o1 | inactive
23 | COc1ccc(OC)c(NC(=O)CN2C(=O)COc3ccc(S(=O)(=O)NC4CCCC4)cc32)c1 | inactive

Row | Structure (SMILES) | Potency
24 | Clc1cccc(CSc2ccc(-c3cccs3)nn2)c1 | inactive
25 | CCCCOc1ccc(CN2C(=O)C(=O)c3cc(Br)cc(C)c32)cc1OC | 5.85 µM (active)
26 | CCCOc1ccc(Oc2nc(NCC(C)C)nc(N(C)C)n2)nn1 | inactive
27 | Cc1ccc(C)c(N2CCN(C(=O)C3CCN(c4nc5ccc(C)cc5[nH]4)CC3)CC2)c1 | inactive
28 | CCCC(=O)Nc1nnc(SCc2cc(=O)c3ccc(C)cc3[nH]2)s1 | 3.69 µM (active)
29 | CCN(c1ccccc1)S(=O)(=O)c1ccc(NC(=O)c2nc(S(C)(=O)=O)ncc2Cl)cc1 | 2.07 µM (active)
30 | COc1ccc(-n2cc(C(=O)N(CCN(C)C)Cc3ccccc3)c3ccccc3c2=O)cc1 | inactive
31 | Cc1ccc(-n2cnc3cc(C(=O)NCCC4=CCCCC4)ccc32)cc1Cl | inactive
32 | O=S(=O)(c1ccccc1)c1nc(-c2cccc(Cl)c2)oc1N1CCOCC1 | 9.27 µM (active)
33 | CCOc1ccc(CN2C(=O)c3ccccc3Sc3ccc(C(=O)O)cc32)cc1 | inactive
34 | COc1ccc(Nc2cc(C(=O)NCCCN(C)Cc3ccccc3)c3ccccc3n2)cc1 | inactive
35 | COc1ccc(OC)c(NC(=O)c2c(NCc3ccc(C)o3)sc3c2CCCCC3)c1 | inactive
36 | COc1ccc(NC(=O)CCCN2C(=O)CCn3nc(-c4cn(C)c5ccccc45)cc32)cc1 | inactive
37 | O=C(NCC1CCN(Cc2ccccc2Cl)CC1)c1cc2ccc3cccnc3c2[nH]1 | inactive
38 | CCS(=O)(=O)c1ncc(Cl)c(C(=O)Nc2ccccc2)n1 | 2.61 µM (active)
39 | COC(=O)c1sc2cccc(F)c2c1S(=O)(=O)N1CCN(c2cccc(OC)c2)CC1 | inactive
40 | Cc1ccccc1OCc1ccc(-c2nc(C#N)c(N3CCN(C)CC3)o2)o1 | inactive
41 | Cc1ccc(NC(=O)c2cc(S(=O)(=O)N3CCCCCC3)ccc2F)cc1F | inactive
42 | COc1ccc(S(=O)(=O)N(Cc2nc(-c3cccc(C)c3)no2)C2CCCCC2)cc1 | inactive
43 | Cc1ccccc1OCc1cc(=O)n2c(-c3ccccc3)csc2n1 | inactive
44 | COc1ccc(NC(=O)[C@H]2O[C@@H]3OC(C)(C)O[C@@H]3[C@H]3OC(C)(C)O[C@H]32)c(OC)c1 | inactive
45 | COc1cccc(-c2nnc3sc(CN4CCCCC4)cn23)c1 | 14.7 µM (active)
46 | O=C(COc1ccc2oc3c(c2c1)CCCC3)Nc1cccc(Br)c1 | inactive

Row | Structure (SMILES) | Potency
47 | Cc1ccc(NC(=O)c2nc(S(=O)(=O)Cc3cccc(C)c3)ncc2Cl)cc1 | 6.56 µM (active)
48 | CCCCNC(=O)CSc1nc2n[nH]c(C)c2c(=N)n1-c1cccc(Cl)c1C | inactive
49 | CC(=O)c1ccc(N2CCN(c3ncnc4c3c(-c3ccccc3)cn4-c3cccc(C)c3)CC2)cc1 | inactive
50 | COc1ccc(N2CCN(C(CNC(=O)C(=O)NCc3ccc(F)cc3)c3cccnc3)CC2)cc1 (configuration not stated) | inactive
51 | Cc1ccc2nc(N3CCC(C(=O)N4CCN(c5cccc(Cl)c5)CC4)CC3)[nH]c2c1 | inactive
52 | COC(=O)c1c(-c2ccc(Cl)cc2)noc1N1CCN(c2cc(C)ccc2C)CC1 | inactive
53 | COc1ccc(NC(=O)CCS(=O)(=O)c2nc(-c3cccs3)cc(C(F)(F)F)n2)cc1 | inactive
54 | O=C(Nc1ccc(Cl)cc1F)c1cc(S(=O)(=O)NC2CCCCCC2)ccc1F | inactive
55 | O=S(=O)(NCC(c1ccco1)S(=O)(=O)c1ccccc1)c1cc(F)ccc1F (configuration not stated) | inactive
56 | CCN1CCc2nc3sc(C(=O)Nc4cccc(Cl)c4C)c(N)c3cc2C1 | inactive
57 | Cc1ccccc1C(=O)N1CCC(c2nc3ccccc3s2)CC1 | inactive
58 | CC(C)N(C(=O)CSc1cn(CC(=O)N2CCCCCC2)c2ccccc12)C(C)C | inactive
59 | Cc1ccc(-c2nc(N3CCCC(C)C3)c3ccccc3n2)cc1 (configuration not stated) | inactive
60 | Cc1cccc(NC(c2ccccc2C)c2ccc3ccc(C)nc3c2O)n1 (configuration not stated) | inactive
61 | CCCCN1C(=O)C(O)(c2c(C)[nH]c3ccccc23)c2ccccc21 (configuration not stated) | inactive
62 | CCc1ccccc1NC(=O)CSc1nnc(COc2ccccc2Cl)o1 | inactive
63 | Oc1c(C(Nc2ccccn2)c2ccccc2F)ccc2cccnc12 (configuration not stated) | inactive
64 | Cc1ccccc1CNCCCSc1nnnn1-c1ccccc1 | inactive
65 | COc1ccccc1Nc1c2c(nc3ccc(NC(=O)c4cccc(OC)c4OC)cc13)CCCC2 | 5.85 µM (active)
66 | CC(C)C(=O)OC1=CN(Cc2ccccc2)S(=O)(=O)c2ccccc21 | inactive
67 | CCOC(=O)c1c(C)[nH]c(CCC(=O)NCCCN2CCN(c3cc(Cl)ccc3C)CC2)c1C | 14.7 µM (active)
68 | CCOC(=O)c1c(NC(=O)c2ccc(S(=O)(=O)N3CCCC(C)C3)cc2)sc2c1CC(C)(C)NC2(C)C (configuration not stated) | inactive
69 | O=S(=O)(NCC(c1ccco1)S(=O)(=O)c1cccs1)c1ccc(Cl)cc1 (configuration not stated) | inactive

Row | Structure (SMILES) | Potency
70 | Cc1ccccc1S(=O)Cc1ccc(C(=O)N2CCN(c3cccc(C)c3C)CC2)o1 (configuration not stated) | 3.69 µM (active)
71 | COc1ccc(/C=C/C(=O)Nc2ccc3nc4c(c(Nc5ccccc5OC)c3c2)CCCC4)cc1 | 2.07 µM (active)
72 | Cc1ccc(CN2CCC(CNC(=O)Nc3ccc(Cl)cc3)C2)cc1 (configuration not stated) | inactive
73 | COCc1oc2ccc(NS(=O)(=O)c3ccc(C)cc3)cc2c1C(=O)OC | inactive
74 | Cc1cc(Cl)ccc1NC(=O)CN1C(=O)C(=O)c2ccccc21 | 2.07 µM (active)
75 | CCCCS(=O)(=O)c1oc(-c2ccc(F)cc2)nc1S(=O)(=O)c1ccccc1 | 4.14 µM (active)
76 | NS(=O)(=O)c1ccc(CCNC(=O)C2COc3ccccc3C2)cc1 (configuration not stated) | inactive
77 | CCS(=O)(=O)c1ncc(Cl)c(C(=O)N2CCN(c3cccc(Cl)c3)CC2)n1 | 2.61 µM (active)
78 | Cc1ccccc1CS(=O)(=O)c1ncc(Cl)c(C(=O)Nc2nnc(C(C)C)s2)n1 | 13.1 µM (active)
79 | Cc1ccc(NC(=O)CCS(=O)(=O)c2ccc3nc(C)sc3c2)cc1 | inactive
80 | COc1ccc(S(=O)(=O)Nc2ccc3oc4c(c3c2)CCCC4)cc1 | inactive
81 | CC(=O)Nc1c(C(=O)Nc2ccccc2F)oc2ccccc12 | inactive
82 | COc1ccccc1Cc1nc2ccccc2nc1SCC(=O)N1CCCCC1 | inactive
83 | O=C(NCc1ccccc1Cl)C1CCCN(c2nc3ccccc3n3cccc23)C1 (configuration not stated) | inactive
84 | CCOC(=O)c1c(C)[nH]c(CCC(=O)Nc2cc(C)cc(C)c2)c1C | inactive
85 | CNS(=O)(=O)c1cn(CC(=O)N2CCN(c3cccc(Cl)c3)CC2)cc1S(=O)(=O)NC | inactive
86 | Cc1cccc(-n2c(C)nc3cc(C(=O)NC4CCCCCC4)ccc32)c1 | inactive
87 | Cc1cncn1CCc1nc2c3ccccc3nc(SCC(=O)Nc3ccccc3F)n2n1 | inactive
88 | Cc1ccc(-n2ncc(C(=O)NCCCN3CCc4ccccc4C3)c2C2CCN(C(=O)OC(C)(C)C)CC2)cc1C | 20.7 µM (active)
89 | Cc1nnc(NC(=O)c2nc(S(=O)(=O)Cc3ccccc3)ncc2Cl)s1 | 16.5 µM (active)
90 | COc1cc(CNc2ccc3c(c2)ncn3C(C)C)cc(OC)c1OC | inactive
91 | COc1ccccc1C(=O)Nc1ccc2nc(N3CCC(C)CC3)cc(C)c2c1 | inactive
92 | CC(C)c1cnc2c(c1SCC(=O)c1ccc(Cl)cc1)c(=O)n(C)c(=O)n2C | inactive
